High-throughput results as filed in PubChem.
An excerpt weighted towards active compounds, which were near 22% of everything screened.
CYP2C9 act: human CYP2C9 activators, primary screen, biochemical, luminescence | AID 1024, 2008 | recombinant CYP2C9, luciferin-H conversion; active compounds read high; factor 1 = untreated enzyme, 0 = blocked | activation factor at 5 µM | 96,000 compounds, 1.4% hits | Cytochrome P450 2C9 (Homo sapiens), P11712;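 active = activation factor of 2 or more for CYP2C9 at a 5 µM dose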
Target sequence (P11712 whole entry, looked up): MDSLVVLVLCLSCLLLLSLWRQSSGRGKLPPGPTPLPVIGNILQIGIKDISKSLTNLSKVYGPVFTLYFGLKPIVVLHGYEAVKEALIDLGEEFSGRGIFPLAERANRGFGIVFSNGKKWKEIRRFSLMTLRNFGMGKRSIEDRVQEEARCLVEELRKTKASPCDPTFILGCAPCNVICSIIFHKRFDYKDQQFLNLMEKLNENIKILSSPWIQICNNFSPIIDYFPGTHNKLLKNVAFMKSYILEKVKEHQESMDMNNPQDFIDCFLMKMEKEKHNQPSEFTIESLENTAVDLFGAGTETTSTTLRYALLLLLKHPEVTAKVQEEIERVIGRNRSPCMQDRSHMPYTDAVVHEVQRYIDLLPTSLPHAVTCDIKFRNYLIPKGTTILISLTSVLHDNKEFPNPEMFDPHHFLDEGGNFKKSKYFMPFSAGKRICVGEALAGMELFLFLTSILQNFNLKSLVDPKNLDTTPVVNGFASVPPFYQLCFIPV
CYP2C19 inhib: blockers of cytochrome P450 2C19 activity – biochemical, luminescence, ADME assay, primary screen | P33261 | CYP2C19 Supersomes, luciferin-H EGE luminescence, 30 min | inhibition, % at 5 µM | 96,000 compounds, 21% hits | AID 778, 2007;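 active = CYP2C19 inhibition above a set limit at 5 µM in the primary screen, cut at about 50% in these data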
CYP2C19 activ: human CYP2C19 activators, primary screen, biochemical, luminescence; Cytochrome P450 2C19 (Homo sapiens), P33261; recombinant CYP2C19, luciferin-H EGE luminescence; active compounds read high; 0 = fully inhibited enzyme, 1 = untreated enzyme; activation factor at 5 µM; 96,000 tested, under 10 active;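 active = activation factor of at least 2 at 5 µM in the primary screen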
CYP2C9 inhib: blockers of cytochrome P450 2C9 activity – biochemical, luminescence, ADME assay, primary screen; CYP2C9 Supersomes, luciferin-H conversion; inhibition, % at 5 µM; 96,000 compounds, 20% hits;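 active = blocking of liver enzyme CYP2C9 beyond about 50% at 5 µM, limit read from the data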
E-sel TNF inh: E-selectin induction blockers in HUVEC – imaging, immunofluorescence, high content, primary screen. HUVEC TNFa-induced E-selectin immunofluorescence. inhibition, % at 2 µM. 120,000 compounds, 0.71% hits. AID 1246, 2008;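 active = inhibition above the batch mean plus 3 SD, and confirmed as a hit on visual image review, cut at about 43% in these data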
F-actin modifier: modifiers of F-actin cytoskeleton organization, primary screen, imaging, HUVEC, phalloidin staining, high-content imaging. HUVEC TNFa F-actin phalloidin imaging. 91,000 compounds, 0.18% hits. inhibition, % at 2 µM. AID 836, 2007;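 active = inhibition above the batch mean plus 3 SD and confirmed as a hit by visual image inspection, cut at about 30% in these data, passing the limit was not always enough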
Numbers stand for hits; n = inactive; x = no result given.

SMILES	CYP2C9 act	CYP2C19 inhib	CYP2C19 activ	CYP2C9 inhib	E-sel TNF inh	F-actin modifier
CCOc1ccc(N=c2oc3cc(O)ccc3cc2C(=O)NCC2CCCO2)cc1 (stereo not given)	n	n	n	n	n	n
COC(=O)c1nn(-c2ccc(-c3ccccc3)cc2)cc1O	n	n	n	n	n	x
CCCNC(=O)N[C@@H](CCSC)C(=O)OC	n	n	n	n	n	n
CC(NC(=O)CN1CCN(c2ncccn2)CC1)c1ccc(F)cc1 (stereo not given)	n	n	n	92	n	n
Cc1ccc(CCN2CC(C(=O)NC3CCCC3)CC2=O)cc1 (stereo not given)	n	n	n	n	n	n
Cc1ccccc1CN1CCN(Cc2ccccc2C(F)(F)F)CC1	n	91	n	n	n	n
COc1ccccc1NC(=O)c1sc2ncn(Cc3ccc(C)cc3)c(=O)c2c1C	n	84	n	n	n	n
Cc1ccc(CCNC(=O)C2CCN(C(=O)N(C)C)CC2)cc1	n	n	n	n	n	n
O=C(CCC1CCCCC1)Nc1c2c(nn1-c1ccc(F)cc1)CS(=O)C2 (stereo not given)	n	98	n	n	x	n
O=C(Oc1ccc2c(c1)OCO2)c1ccncc1	n	82	n	65	x	n
CCC(=O)Nc1ccc(NC(=O)CSc2nnnn2-c2cccnc2)cc1C	n	n	n	n	n	n
CC(C)(C)n1nnnc1C(c1ccc(F)cc1)N(Cc1ccc(F)cc1)Cc1ccco1 (stereo not given)	n	n	n	65.0	n	n
Cc1nn(Cc2ccccc2)c(N)c1C#N	n	n	n	n	n	n
CN1C(=O)C(O)(C2COC(C)(C)CC2=O)c2cc(Br)ccc21 (stereo not given)	n	54.5	n	n	n	n
Cc1ccc(NC(=O)/C(C#N)=C/c2ccccc2C(F)(F)F)cc1	x	x	x	x	n	x
CCCn1c(CNc2ccc(Br)cc2)nc2ccccc21	n	98	n	92	x	n
CCN(CC(=O)NC(=O)NCc1ccco1)Cc1nc2ccccc2c(=O)[nH]1	n	68	n	n	n	n
Fc1cccc(F)c1CSc1nc2ccccc2[nH]1	n	54.3	n	n	74.8	x
CCOC(=O)c1cnc(SCC(=O)c2ccc3c(c2)OCCO3)nc1N	n	n	n	52.3	n	x
CCCCn1c2c(c(=O)n(C)c1=O)C(CC(=O)OCC(=O)Nc1cccc(C(F)(F)F)c1)C(=O)N2 (stereo not given)	n	n	n	86.4	n	n
Cn1c(C(=O)NCC2CCCO2)cc2c(=O)[nH]c3ccccc3c21 (stereo not given)	x	x	x	x	n	n
Cc1ccc2[nH]ccc(=O)c2c1	x	x	x	x	n	x
CC1CCCCN1S(=O)(=O)c1ccc(S(=O)(=O)N2CCN(c3ccc(F)cc3)CC2)cc1 (stereo not given)	n	n	n	n	x	n
CCOc1ccc(C2=Nn3c(nnc3-c3ccccc3)SC2)cc1Cl	n	n	n	n	n	n
Cc1[nH]nc(SCC(=O)N2CCCCC2)c1[N+](=O)[O-]	n	64.6	n	n	n	x
SMILES	CYP2C9 act	CYP2C19 inhib	CYP2C19 activ	CYP2C9 inhib	E-sel TNF inh	F-actin modifier
O=C(c1ccc([N+](=O)[O-])cc1)N(Cc1ccc(Cl)cc1Cl)N1C(=O)CCCC1=O	n	64.1	n	n	n	n
COc1ccc(Cn2nnnc2C(c2cccs2)N2CCOCC2)cc1 (stereo not given)	n	86.3	n	55.9	n	n
O=C(Nc1nc2ccccc2[nH]1)c1cc2ccccc2o1	x	x	x	x	n	x
CCOC(=O)c1cnc2c(C#N)c(C)nn2c1C	n	n	n	n	x	n
COc1ccccc1C1/C(=C(/O)c2ccc(C)cc2)C(=O)C(=O)N1CC(C)O (stereo not given)	n	n	n	n	n	n
Cc1nc2c(-c3ccc(F)cc3)c(C)nn2c(C)c1CCC(=O)NCCN1CCOCC1	n	n	n	n	n	n
COc1ccc(Cl)cc1NC(=O)CSc1nc(N2CCCCC2)nc(N2CCCCC2)n1	n	n	n	84	n	n
CCCCS(=O)(=O)c1sc2nc3c(cc2c1N)CCCC3	n	n	n	n	n	n
